Assay outcomes deposited in PubChem by several laboratories.
Rows were chosen to be rich in hits. Some 2.8% of all compounds tested hit in one or more screens of this group.
GAA850 FXN act – increases GAA850 frataxin promoter reporter activity. activation, % at 6 µM. HEK293 lucGAA850 FXN promoter luciferase reporter, 24 h; percent of 10 µM SAHA response. 360,000 tested, 0.56% active;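 active = activation above the average of all compounds screened plus 3 SD, cutoff fixed separately per campaign, cut at about 7.5% in these data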;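 also: 0% = DMSO wells and 100% = 10 µM SAHA wells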
Wnt act – activates Wnt/beta-catenin signaling in a reporter cell assay; activator, plate reader; activation, % at 9.35 µM; 300,000 tested, 1.2% active; in the data active = activation above about 30%, passing the limit was not always enough; inconclusive = no clear call, values can overlap the other calls;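 also: 0% = neutral control wells and 100% = positive control wells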
MITF act – MITF TRPM1 promoter activation in melanoma cells; AID 588334; activation, % at 12.5 µM; SK-MEL-5 TRPM1-promoter luciferase, 24 h; % of positive control, neutral wells = 0; 300,000 tested, 0.75% active;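 active = mean activation of at least 80% with every replicate also reaching 80%; inconclusive = mean reaches 80% but some replicate falls short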;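 also: 0% = neutral control wells and 100% = parthenolide positive control wells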
esBAF inh – blocks esBAF chromatin remodeling in mouse ES cells. Bmi1-luciferase knock-in reporter, 24 h; 100% = twice the neutral-well signal. reporter increase, % at 12.5 µM. 350,000 tested, 2% active. AID 602393; in the data active = activation above about 40%; inconclusive = no clear call, values can overlap the other calls;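 also: 0% = median of the plate's neutral control wells and 100% = double that signal; a rise in the Bmi1 reporter signal indicates esBAF inhibition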
Numbers without * were called inactive; ? = inconclusive; / = no result given.

SMILES | GAA850 FXN act | Wnt act | MITF act | esBAF inh
CCc1cc(C(=O)Cc2nc3ccccc3[nH]2)c(O)cc1O | -1 | 34* | 21 | 47*
CCCNC(=O)Nc1ccc2c(c1)C(=O)N(C)[C@@H]1CC[C@@H](CC(=O)NCC3CCCCC3)O[C@@H]1CO2 | / | / | / | 3
CCCNC(=O)[C@@H]1[C@@H](CO)[C@@H]2Cn3c(ccc(-c4ccccc4)c3=O)[C@@H]2N1C(=O)C1CCC1 | / | / | / | 1
CC1Cc2nc(SCC(=O)c3ccccc3)n(Cc3ccccc3)c(=O)c2S1 (stereo unspecified) | 2 | 15 | / | 81*
c1ccc(Cn2nnc(-c3ccccc3)n2)cc1 | 0 | 22 | 48 | 44*
CC(=O)c1ccc(NC(=O)CNCc2cccs2)cc1 | 4 | 14 | 67 | 54*
O=C(N/N=C/c1ccc2c(c1)OCO2)c1ccccn1 | -1 | -1 | -4 | -60
c1ccc(CN2CCN(c3nc4ccccc4s3)CC2)cc1 | 3 | 40* | 77 | ?
COc1ccc(C(=O)/C=C/c2cn(CN3CCN(C)CC3)c3ccccc23)cc1 | 2 | / | 95* | 51*
Cc1ccc(C)c(S(=O)(=O)N(C(=O)c2ccncc2)c2ccc(OC(=O)c3ccncc3)cc2)c1 | -1 | 48* | 3 | /
COC(=O)c1ccc(NC(=O)C2C3C=CC(O3)C2C(=O)O)cc1 (stereo unspecified) | 0 | / | 9 | 57*
O=C(NCCc1ccccc1)[C@H]1[C@H](CO)[C@H]2Cn3c(cccc3=O)[C@H]2N1Cc1cccnc1 | / | / | / | -2
COc1ccc(S(=O)(=O)Nc2cccc3c2O[C@@H](CN(C)C(=O)Nc2cccc4ccccc24)[C@H](C)CN([C@H](C)CO)C3=O)cc1 | / | / | / | 0
Cc1noc(C)c1NC(=O)Nc1ccc2c(c1)C(=O)N([C@@H](C)CO)C[C@H](C)[C@@H](CN(C)CC1CCCCC1)O2 | / | / | / | -4
CCNC(=O)C[C@H]1CC[C@H]2[C@@H](COc3ccc(NC(=O)c4cccc(OC)c4)cc3C(=O)N2C)O1 | / | / | / | -4
CCOc1ccc(N2C(=O)C(Cl)=C(Nc3ccccc3O)C2=O)cc1 | 1 | / | -17 | 41*
O=C(Nc1ccccc1C(F)(F)F)c1cc(-c2cccc(O)c2)on1 | 4 | / | 68 | 31
CN(C)c1ccc(C(=O)Nc2cccc(S(=O)(=O)N3CCCC3)c2)cc1 | -1 | 14 | 47 | 62*
CC(C)(C)S(=O)(=O)c1cnc2c(-c3ccc(Cl)cc3)cnn2c1N | -2 | 2 | 8 | 31
O=c1oc(-c2ccc([N+](=O)[O-])cc2)nc2ccccc12 | -1 | 10 | / | /
CCOC(=O)c1sc(NC(=O)c2ccco2)nc1-c1ccccc1 | 0 | -4 | 5 | -4
Oc1cccc(N2Cc3ccccc3C2)c1 | 0 | / | 13 | 21
Nc1nnc(SCc2ccc(Cl)cc2)s1 | 0 | 3 | 19 | 20
C[C@H]1CN([C@@H](C)CO)C(=O)c2cc(NC(=O)Cn3cnnn3)ccc2O[C@@H]1CN(C)Cc1ccc(C(=O)O)cc1 | / | / | / | 2
CCN(CC(=O)Nc1ccc2c(c1)OCCO2)C(=O)c1ccc(Cl)cc1Cl | 5 | 25 | 109* | 71*
SMILES | GAA850 FXN act | Wnt act | MITF act | esBAF inh
CCOC(=O)C1CCCN(C(=O)CCc2nnc(-c3ccc(C(C)=O)s3)o2)C1 (stereo unspecified) | 2 | 41* | 68 | 71*
C[C@@H]1CN([C@@H](C)CO)C(=O)Cc2cc(NC(=O)Cc3cn(C)c4ccccc34)ccc2O[C@H]1CN(C)Cc1ccc(Oc2ccccc2)cc1 | / | / | / | 3
COc1ccc(NC(=O)/C=C/c2cccc(F)c2)cn1 | 4 | 36* | 31 | /
Cc1ccc(S(=O)(=O)Nc2ccc3c(c2)C(=O)N([C@@H](C)CO)C[C@@H](C)[C@H](CN(C)C(=O)Cc2ccccc2)OCCCC[C@H](C)O3)cc1 | / | / | / | 8
CC(=O)Nc1cccc(NC(=O)c2ccc(Br)cc2)c1 | 2 | 3 | 20 | 42*
Cc1ccc(C(CC(=O)c2ccco2)SCCO)cc1 (stereo unspecified) | 2 | 37* | 24 | 36
COc1ccc(S(=O)(=O)N(C)C[C@@H]2OCCCC[C@@H](C)Oc3ccc(NS(=O)(=O)c4ccc(C)cc4)cc3C(=O)N([C@@H](C)CO)C[C@@H]2C)cc1 | / | / | / | 0
Cn1c(NC(=O)c2ccc(F)cc2)c(-c2cccs2)c(=O)c2ccccc21 | -1 | -5 | 7 | /
C[C@H]1CN([C@@H](C)CO)S(=O)(=O)c2ccc(C#Cc3ccncc3)cc2O[C@H]1CN(C)C(=O)C1CCC1 | / | / | / | 8
Cc1ccccc1NC(=O)Nc1nc2ccc(S(C)(=O)=O)cc2s1 | 1 | ? | 47 | /
COc1ccccc1CNc1nc2cc(-c3sccc3C)sc2c(=O)n1C | 4 | 38* | / | 66*
CCOC(=O)c1ccc(NC(=O)N2CCN(C3CCCCC3)CC2)cc1 | 2 | / | 7 | -1
Cc1ccc(-c2cc(-c3ccccc3[N+](=O)[O-])[nH]n2)c(O)c1 | 2 | 21 | 62 | 70*
CC1=C(C(=O)Nc2ccc(CC(=O)NCc3ccc(OC(C)C)cc3)cc2)SCCO1 | 5 | -7 | 6 | 46*
Nc1ncc(Br)cc1N=Cc1ccccc1 | 9.9* | 3 | 62 | /
C[C@H](CO)N1C[C@H](C)[C@@H](CN(C)CC2CC2)OCCCC[C@H](C)Oc2ccc(NC(=O)CCCCCC(=O)Nc3ccccc3N)cc2C1=O | / | / | / | 7
CCOC(=O)C(CC)n1cnc2c(nnn2-c2ccccc2)c1=O (stereo unspecified) | -1 | / | 4 | 10
CCOC(=O)c1ccc(NS(=O)C23CC4CC(CC(C4)C2)C3)cc1 (stereo unspecified) | 6 | / | 12 | 64*
c1ccc(Nc2nc(-c3ccccn3)cs2)cc1 | 2 | 40* | 6 | 25
Cc1sc(NC(=S)NC(=O)c2cccs2)nc1-c1ccc(C(C)C)cc1 | 0 | / | -4 | -3
COc1ccc(S(=O)(=O)N(C)C[C@@H]2OCCCC[C@H](C)Oc3ccc(N(C)C)cc3C(=O)N([C@@H](C)CO)C[C@@H]2C)cc1 | / | / | / | 2
O=C(Nc1cccc(Cl)c1)c1ccc2sc([C@@H]3O[C@H](CO)[C@H](O)[C@H](O)[C@H]3O)nc2c1 | 1 | / | / | 4
C=CCOn1c(=O)c(-c2cc3ccccc3o2)[n+]([O-])c2ccccc21 | 4 | / | 39 | 54*
O=C(Nc1ccc2c(c1)OCCO2)c1c(F)cccc1F | 2 | 21 | 102* | -11
COc1cc(NC(=O)c2nccnc2N)cc(C(=O)Nc2cccc(C(F)(F)F)c2)c1 | -1 | -1 | -22 | -3
SMILES | GAA850 FXN act | Wnt act | MITF act | esBAF inh
O=C(NCc1ccco1)c1cc(-c2ccc(Cl)cc2)on1 | 4 | 5 | 63 | 13
Cn1cc(-c2coc3c(C(=O)NCc4ccco4)cccc23)cn1 | 3 | / | / | 72*
C[C@@H]1CN([C@@H](C)CO)C(=O)c2cc(NC(=O)Nc3ccc(C(F)(F)F)cc3)ccc2O[C@@H]1CN(C)C | / | / | / | 0
O=C(CCCCn1c(=O)[nH]c2ccsc2c1=O)NCCc1ccccc1 | 2 | 37* | 10 | 3
CCn1cc(C(=O)N2CCn3c(nc4ccccc43)C2)c(=O)c2ccc(C)nc21 | 16* | -2 | -9 | -3
COc1ccc(NC(=S)NCCC2=CCCCC2)cc1OC | 3 | -1 | -6 | /
CCN(CC(=O)NCc1ccc(F)cc1)C(=O)c1ccc(COc2ccccc2)cc1 | 3 | 0 | 45 | 57*
O=C(C[C@@H]1CC[C@H]2NC[C@@H](O)COC[C@@H]2O1)NCc1ccc2c(c1)OCO2 | / | / | / | -4
O=C(C[C@@H]1C[C@@H]2c3cc(NC(=O)NC4CCCC4)ccc3O[C@@H]2[C@@H](CO)O1)NCc1cc(F)ccc1F | / | / | / | -5
CC(C)(C)C(=O)[C@H]1[C@H](c2ccccc2)[C@@]2(N=C(c3ccccc3)OC2=O)C2c3ccccc3C=NN21 (stereo partly specified) | 3 | 12 | / | 47*
Oc1ccc(C2C(c3ccccc3)=NN=C(c3ccccc3F)N2O)c(O)c1 (stereo unspecified) | 1 | / | -1 | /
CC(=O)NCCC1CCCCN1C(=O)c1cc(COc2cc(C)ccc2C)on1 (stereo unspecified) | 7 | 22 | ? | 66*
O=C(Nc1nc2c(F)cccc2s1)c1ccco1 | -2 | 43* | 59 | 31
C(=NOCCc1ccccc1)c1cccnc1 | 7 | 0 | 87* | 51*
Brc1ccc(-c2nc(-c3cccnc3)no2)o1 | 1 | -1 | 51 | 31
